The panel holds about 83,000 compounds, 20% with a hit somewhere; the sample as a whole holds those more often.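 Negative percent growth values reflect cell death: -40 means 40% of the cells present at the start died, and -100 means all died.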 Active and inactive are the calls of the source. The calls were made as follows: active = growth percent below 10; inactive = the rest.
What was measured:
Assay in all cases: NCI-60 one-dose screen, 48 h (100 = growth as untreated, 0 = no growth, -100 = all killed)
Details in all cases: 10 µM unless noted
T-47D breast = tested on: T-47D breast
BT-549 breast = tested on: BT-549 breast
MDA-MB-435 melanoma = tested on: MDA-MB-435 melanoma
SW-620 colon = tested on: SW-620 colon
MCF7 breast = tested on: MCF7 breast
HCT-116 colon = tested on: HCT-116 colon
HCC-2998 colon = tested on: HCC-2998 colon
KM12 colon = tested on: KM12 colon

Measured: growth

CCC1C(=O)COC1=O (stereo not given)
inactive: T-47D breast 71.6% | BT-549 breast 95.9% | MDA-MB-435 melanoma 103% | SW-620 colon 98% | MCF7 breast 94.8% | HCT-116 colon 85.8% | HCC-2998 colon 107% | KM12 colon 101%

COc1cc(C(=O)/C=C/c2cc(-c3ccc4c(c3)OCO4)n[nH]2)cc(OC)c1OC
active: BT-549 breast -11.2% | SW-620 colon -15.1% | MCF7 breast 6.06% | HCT-116 colon 6.54% | KM12 colon 1.81%
inactive: T-47D breast 19.7% | MDA-MB-435 melanoma 40% | HCC-2998 colon 85.4%

CN(C)CCCCC(C(=O)CBr)(c1ccccc1)c1ccccc1
inactive: BT-549 breast 24.3% | MDA-MB-435 melanoma 36.3% | HCC-2998 colon 71.7% | KM12 colon 68.8%
active: T-47D breast -54.2% | SW-620 colon -49.7% | MCF7 breast 3.55% | HCT-116 colon -60.1%

Cn1cc(-c2csc(-c3cn(C(=O)OC(C)(C)C)c4ccccc34)n2)c2cccnc21
inactive: T-47D breast 43.4% | BT-549 breast 60.3% | MDA-MB-435 melanoma 11.4% | SW-620 colon 36.1% | MCF7 breast 53.6% | HCT-116 colon 56% | HCC-2998 colon 65.5% | KM12 colon 38.5%

C[C@@H](Oc1ccc(C(=O)NS(=O)(=O)C(C)(C)C)cc1C(F)(F)F)c1ccc(Oc2ccccc2)cn1
inactive: T-47D breast 39% | BT-549 breast 27.6% | SW-620 colon 23.3% | MCF7 breast 15% | HCT-116 colon 25.5% | HCC-2998 colon 61.1% | KM12 colon 28.3%
active: MDA-MB-435 melanoma -50.1%

O=C1c2ccccc2NC(c2cn(-c3ccccc3)nc2-c2cccnc2)N1Cc1ccccc1 (stereo not given)
inactive: T-47D breast 75% | BT-549 breast 105% | MDA-MB-435 melanoma 108% | SW-620 colon 105% | MCF7 breast 89.3% | HCT-116 colon 95.5% | HCC-2998 colon 97.2% | KM12 colon 91.5%

O=c1[nH]ncc(Br)c1Br
inactive: T-47D breast 46.3% | BT-549 breast 83.2% | MDA-MB-435 melanoma 64.3% | MCF7 breast 23% | HCT-116 colon 15.2% | HCC-2998 colon 54% | KM12 colon 45.8%
active: SW-620 colon -80.3%

N#CC1=C(N)Oc2c(c(N)nn2-c2ccccc2)C1c1ccc(Cl)cc1 (stereo not given)
inactive: T-47D breast 86.7% | BT-549 breast 81.5% | MDA-MB-435 melanoma 105% | SW-620 colon 98.1% | MCF7 breast 98.7% | HCT-116 colon 96.2% | HCC-2998 colon 113% | KM12 colon 104%

CCOc1ccc(NC(=O)c2ccccc2-c2ccccc2C(=O)O)cc1
inactive: T-47D breast 103% | BT-549 breast 108% | MDA-MB-435 melanoma 104% | SW-620 colon 107% | MCF7 breast 97.4% | HCT-116 colon 103% | HCC-2998 colon 103% | KM12 colon 110%

CC/C=C\C[C@H]1CC=C2C(=O)C=C[C@@H]2CC=CCCCC(=O)O[C@@H](CCCCC)CC=C2C(=O)C=C[C@@H]2CC=CCCCC(=O)O[C@@H](CCCCC)CC=C2C(=O)C=C[C@@H]2CC=CCCCC(=O)O[C@@H](CCCCC)CC=C2C(=O)C=C[C@@H]2CC=CCCCC(=O)O1
inactive: T-47D breast 29.5% [7.9 µM] | MCF7 breast 20.4% [7.9 µM] | HCC-2998 colon 88.6% [7.9 µM] | KM12 colon 21.1% [7.9 µM]
active: BT-549 breast -17.3% [7.9 µM] | MDA-MB-435 melanoma -23.1% [7.9 µM] | SW-620 colon 9.77% [7.9 µM] | HCT-116 colon -53.6% [7.9 µM]

C[C@@H](C(=O)O)c1ccc2c3cc(Cl)ccc3n(Cc3cc(=O)oc4ccc(Cl)cc34)c2c1
inactive: T-47D breast 86.8% | BT-549 breast 86.7% | MDA-MB-435 melanoma 104% | SW-620 colon 107% | MCF7 breast 90.7% | HCT-116 colon 87.8% | HCC-2998 colon 101% | KM12 colon 99%

Cn1cc(-c2csc(-c3cn(CCNC(=O)OC(C)(C)C)c4ccc(F)cc34)n2)c2cccnc21
inactive: BT-549 breast 65.4% | MDA-MB-435 melanoma 77.6% | SW-620 colon 88.4% | MCF7 breast 47.3% | HCT-116 colon 82.6% | HCC-2998 colon 93.5% | KM12 colon 52.7%
active: T-47D breast 1.12%

COc1ccc2c(c1)c(-c1nc(-c3c[nH]c4ncccc34)cs1)cn2CCNC(=O)OC(C)(C)C
active: T-47D breast 9.63%
inactive: BT-549 breast 84.5% | MDA-MB-435 melanoma 94.7% | SW-620 colon 96% | MCF7 breast 37.3% | HCT-116 colon 87.6% | HCC-2998 colon 96.6% | KM12 colon 46.1%

COc1ccc(/C=C(\C#N)c2cc3ccccc3n2S(C)(=O)=O)cc1
active: MDA-MB-435 melanoma 6.05%
inactive: T-47D breast 96.2% | BT-549 breast 86% | SW-620 colon 70.1% | MCF7 breast 66.8% | HCT-116 colon 82.9% | HCC-2998 colon 94% | KM12 colon 69%

N#CC1=C(N)Oc2ccc3ccccc3c2C1c1ccccc1 (stereo not given)
inactive: T-47D breast 40.8% | BT-549 breast 19.8% | SW-620 colon 28% | MCF7 breast 14.8% | HCT-116 colon 19.4% | HCC-2998 colon 69.3% | KM12 colon 24.5%
active: MDA-MB-435 melanoma -21.6%

Source: PubChem BioAssay (NCI)
